Screening results as filed in PubChem.
Sampled rows, rich in hits. Any-hit rate of the full collection: about 3.8%.
HT1080NT lethal – kills 2HG-producing HT-1080-NT fibrosarcoma cells. 360,000 tested, 1.6% active. HT-1080-NT fibrosarcoma viability, CellTiter-Glo ATP luminescence, 48 h. Potency, µM (doses to about 46.1 µM), for the others: at the highest dose activity, negative = less viability, usual class: cytotoxic;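 also: NT is the 2HG producing partner of a matched IDH1 knockdown line; 0% = DMSO-treated cells and -100% = media-only wells without cells; nearly all actives have a fitted effect of over 55% in size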
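Compounds were tested in concentration-response format on HT-1080-NT cells for 48 hours at 37 degrees C. Cell viability came from CellTiter-Glo luminescence; curves were classified by r2, response magnitude and activity.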
TGFb SMAD3 inh – TGF-b pathway inhibition; HepG2 CAGA-GFP TGF-b/SMAD3 reporter, GFP fluorescence, 18 h; TGF-beta stimulated, 500 pg/mL final; Potency, µM (titrated, usually from 46.1 µM), for inactives: at the top dose activity, negative = inhibition, hits mostly inhibitors; 410,000 tested, 1.2% active; also: % is scaled to controls: 0 for no effect and ±100 for the full control effect; nearly all actives have a fitted effect of over 65% in size
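HEPG2 CAGA-GFP reporter cells (1000/well, DMEM with 1% FBS) received compounds, then recombinant TGF-beta at 500 pg/mL final for 18 hours at 37 degrees C. Per-cell GFP summed per well was normalised to unstimulated and stimulated DMSO controls before curve fitting.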
HT1080 IDH1KD tx – toxicity to HT-1080 IDH1 knockdown cells (counter line); HT-1080 IDH1 knockdown viability, ATP luminescence, 48 h; Potency, µM (titrated, usually from 46.1 µM), without a hit: top-dose activity, negative = toxicity, hits mostly cytotoxic; 360,000 tested, 2% active;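 also: 0% = DMSO wells and -100% = cell-free medium wells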
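Cytotoxicity counter-line: IDH1KD HT-1080, 48 h, CellTiter-Glo. Curves classed by r2, magnitude and activity.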
HepG2 tox – kills HepG2 cells in TGF-b inhibitor counter-screen | HepG2 CAGA-GFP viability, ATP luminescence, 18 h | AID 588856 | Potency, µM (doses to about 46.1 µM), without a hit: at the top dose activity change, negative = cytotoxicity, usual class: cytotoxic | 410,000 tested, 0.76% active
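CellTiter-Glo luminescence gave cytotoxicity after 18 hours at 37 degrees C. The cells were HepG2 CAGA-GFP in 1% FBS DMEM, stimulated with 500 pg/mL TGF-beta after compound addition. %Activity was normalised to no-cell wells (complete cell-killing) and DMSO (no toxicity), and curves were fitted and classified.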
ATXN2 expr inh – ATXN2 expression inhibition; HEK-293 ATXN2-luciferase reporter, luminescence, 24 h; Potency, µM (series often up to 57 µM), inactives show at the highest dose activity change, negative = inhibition, hits mostly inhibitors; 360,000 tested, 0.72% active; also: % is scaled to controls: 0 for no effect and ±100 for the full control effect; nearly all actives have a fitted effect of over 55% in size
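ATXN2-luciferase reporter cells (luciferase flanked by upstream and downstream ATXN2 gene portions) were treated 24 h at 37 °C with compounds at up to 57 uM. SteadyGlo luminescence gave expression; GF-AFC fluorescence gave viability.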
S2 tox – reduces viability in counter-screen for ATXN expression inhibitors; S2 cells (HEK-293 line with an ATXN2-luciferase reporter) viability, CellTiter-Fluor protease fluorescence, 24 h; Potency, µM (doses to about 56.7 µM), most hits filed as cytotoxic; 400,000 tested, 0.49% active; also: nearly all actives have a fitted effect of over 40% in size
The depositor's hits bear a star; i = inactive; ? = inconclusive; . = no result given; ! = not active in a repeat. Calls follow the shape of the dose curve; as a rule, active = well fitted curve in the direction sought with a large enough effect; inconclusive = small, poorly fitted or top-dose-only effect, or another doubt; inactive = no such curve, though single readings can be large; an effect the other way counts as inactive or inconclusive. Potency is read from the fitted curve at half-maximal effect.

SMILES	HT1080NT lethal	TGFb SMAD3 inh	HT1080 IDH1KD tx	HepG2 tox	ATXN2 expr inh	S2 tox
Cc1ccc(N(C)C(=O)Cn2cnc3onc(-c4ccc(F)cc4)c3c2=O)cc1C	.	?	.	-41%	3%	i
COC(=O)N1CCc2c(sc(NC(=O)C3=COCCO3)c2C#N)C1	4.6µM*	3%	3.7µM*	-11%	6%	i
Oc1c(Br)cc(Br)cc1/C=N/c1nc2c(s1)CCCC2	?	-10%	?	2%	?	i
C=C(C)CNC(=S)NNC(=O)c1ccco1	2µM*	?	?	-53%	-1%	i
COc1ccc(Cl)cc1Nc1ccc2cc(S(=O)(=O)N3CCCCC3)ccc2n1	.	-17%	.	-9%	-13%	?
C[C@H](CO)N1C[C@H](C)[C@@H](CN(C)Cc2ccc(Oc3ccccc3)cc2)Oc2cc(Br)ccc2S1(=O)=O	?	13µM*	?	-40%	-2%	?
CCOC(=O)c1c(CN2CCN(C)CC2)n(C)c2cc(Br)c(OC)cc12	?	14%	?	11µM*	-24%	i
O=C(CSc1c2c(nc3cc(Cl)ccc13)CCCC2)NCc1ccccc1Cl	.	?	.	-28%	.	.
CCOc1ccc(OCC)c(NC(=O)c2nnn(CC(=O)Nc3cc(Cl)ccc3OC)c2N)c1	.	?	.	-6%	?	10µM*
Cc1nc(-c2ccccc2)sc1CCNS(=O)(=O)c1ccc(Br)cc1	.	11µM*	.	-43%	?	i
O=c1c(-c2ccccc2)c1-c1ccccc1	.	.	.	.	8.9µM*	8.9µM*
Cc1ccc(C)c(N2CCN(C(=O)CCS(=O)(=O)c3cc(Br)cc4c3N(C(=O)C3CC3)CC4)CC2)c1	.	3%	.	-11%	3%	?
O=C(Cn1ncc(Cl)c(Cl)c1=O)c1ccc2c(c1)OCCO2	?	-19%	?	-82%	?	.
CCCc1nn2c(=O)cc(COC(=O)c3ccccc3NC(=O)c3ccc(Cl)cc3)nc2s1	.	10%	.	2%	.	.
O=C(Nc1ccc(Cl)cc1)Nc1ccc(N2CCCC2)c(S(=O)(=O)Nc2ccccc2Cl)c1	?	?	6.5µM*	-32%	?	i
CC(=O)Nc1cccc(-c2ccnc3c2CC(C)(C(=O)Nc2cccc(OC(F)(F)F)c2)O3)c1 (stereo unspecified)	9.2µM*	14µM*	?	-51%	?	?
O=C1NC(Cc2ccc(O)cc2)c2nc3ccc(Br)cc3c(=O)n2-c2ncccc21 (stereo unspecified)	-23%	-4%	-29%	-21%	-2%	i
COCCNC(=O)CCCn1c(SCC(=O)Nc2cccc(C)c2)nc2c(sc3ccccc32)c1=O	.	-27%	.	-7%	.	.
O=C(CNc1cccc2ccccc12)N/N=C/c1ccc([N+](=O)[O-])o1	?	6.3µM*	?	7.9µM*	?	?
Cc1cccc(N2CCN(S(=O)(=O)c3ccc4c(c3)C(C)(C)C(=O)N4C)CC2)c1C	-6%	-25%	-4%	-24%	?	i
O=C(O)c1ccc(NS(=O)(=O)c2ccc3c(c2)C2C=CCC2C(c2ccccc2F)N3)cc1 (stereo unspecified)	-23%	-2%	-15%	-1%	3%	i
CC1CCCN(CCCNC(=O)c2ccc3c(c2)N(Cc2ccccc2F)C(=O)c2ccccc2S3(=O)=O)C1 (stereo unspecified)	26µM*	?	?	11µM*!	?	?
Cc1ccc2c(=O)cc(C(=O)N(Cc3ccc(C(C)(C)C)cc3)C3CCS(=O)(=O)C3)oc2c1 (stereo unspecified)	.	?	.	0%	-32%	?
Cc1cc(=O)c(C(=O)NCCc2ccccn2)c2n1-c1ccccc1SC(c1cccs1)C2 (stereo unspecified)	.	.	.	.	.	i
Cc1cccc(OCC(O)Cn2c(=N)n(CCN3CCCCC3)c3ccccc32)c1 (stereo unspecified)	10µM*	?	11µM*	11µM*!	?	.
SMILES	HT1080NT lethal	TGFb SMAD3 inh	HT1080 IDH1KD tx	HepG2 tox	ATXN2 expr inh	S2 tox
Cc1ccc(-c2nc(NCc3ccco3)c3ccccc3n2)cc1	?	?	-15%	-49%	.	i
CN1CCN(c2nc3cc(C(F)(F)F)ccc3n3cccc23)CC1	?	52%	23µM*	-6%	-28%	?
CC(NC(=O)c1ccc2c(c1)N(Cc1ccc(Cl)cc1)C(=O)c1ccccc1S2=O)c1ccccc1 (stereo unspecified)	.	?	.	-4%	10%	i
COc1cc(C(=O)OCCc2cc3ccccc3c(=O)o2)cc(OC)c1OC	8.2µM*	3%	7.3µM*	-13%	?	?
CCCCN(CC)CCCNC(=S)Nc1ccc2nc(N3CCN(CC)CC3)cc(C)c2c1	16µM*	-1%	?	-34%	?	?
C/C=C1\COC(C(=O)NCCN2CCCC2)(C(F)(F)F)C=C1C=C1CCCCC1 (stereo unspecified)	-9%	?	-13%	-82%	?	?
COC(=O)C1=C(C)N(c2ccc(Cl)c(Cl)c2)C(=O)C1	15µM*	?	?	-11%	?	i
CCCCOC(=O)CC(CC(=O)OCCCC)(OC(C)=O)C(=O)OCCCC	.	.	.	.	4%	i
CC1(C)Cc2ccccc2C(/C(=N\Nc2cccc(Cl)c2)C(N)=O)=N1	21µM*	?	21µM*	-26%	-25%	?
CCN(CC)Cc1cc2[nH]c3c4ccc(Cl)cc4ncc3c2cc1OC	22µM*!	-21%	?	-43%	.	i
O=C(CCc1ccccc1)NNC(=O)Nc1ccc(Cl)cc1	19%	4%	-6%	-5%	-28%	i
